In PubChem BioAssay (Tox21):
Calls of active or inactive are those of the source. Calls follow the shape of the dose curve; as a rule, active = well fitted curve in the direction sought with a large enough effect in the repeat runs; inconclusive = weak or mixed curves; inactive = flat fitted curve, though single readings scatter.

Test: qHTS assay to test for compound auto fluorescence at 460 nm (blue) in HepG2 cells (AID 720687)
Details: autofluorescence 405/460 nm, 1 h; series mostly up to 91.3 µM
Source text: U.S. Tox21 Program National Center for Advancing Translational Sciences [NCATS] NIH Chemical Genomics Center [NCGC] U.S. Environmental Protection Agency [EPA] National Institutes of Environmental Health Sciences [NIEHS] National Toxicology Program [NTP] U.S. Food and Drug Administration [FDA] Tox21 Assay Overview: Compound auto fluorescence often interferes with screening of the compound library against various biological targets and signaling pathways. Some of these compounds may have fluorophoric properties. Such properties may interfere with the assay outputs resulting in false positives and/or negatives. To decrease such complications and ensure the compound activities are relevant in terms of biological response, the Tox21 10K compound library was screened for auto fluorescence. From the fluorophores used as reporter signals in our screening assays, the auto fluorescence equivalencies of compounds against three fluorophores have been evaluated: Triamterene, Fluorescein and Rose Bengal sodium for blue, green and red fluorescence, respectively. The fluorescence intensities were measured using Excitation/Emission wavelengths at 405/460nm, 485/535nm and 540/590nm for blue, green and red labels, respectively. This assay includes the blue fluorescence data.
Tox21 Assay Protocol Summary: 2,000 HepG2 cells in 5 uL of culture medium (MEM containing 10% FBS) per well were dispensed into black wall/clear bottom 1536-well plates using a Multidrop Combi Dispenser (ThermoFisher Scientific, Waltham, MA). The assay plates were incubated overnight at 37 C to allow cell attachment to the well bottom, followed by the transfer of 23 nL compound or DMSO vehicle by a pintool work station (Kalypsys , San Diego, CA). After the assay plates were incubated for 1 hr at 37 C and 5% CO2, fluorescence intensities in the assay plates were measured by an Envision (PerkinElmer, Shelton, CT) plate reader using three labels for measuring blue, green and red fluorescence at […] 460, 535 and 590 nm respectively.
In the case of NCCNc1cccc2ccccc12, the outcome is reported as “inactive”.
With CC1(C)O[C@@H]2[C@@H](CO[C@@]3(COS(N)(=O)=O)OC(C)(C)O[C@@H]23)O1 the outcome was “inactive”.
For CCOC(=O)C(C)(C)Oc1ccc(Cl)cc1, the outcome was “inactive”.
For C=CCOC(=O)CC(C)C, the outcome was “inactive”.
With COC1=CC(=O)C[C@@H](C)[C@]12Oc1c(Cl)c(OC)cc(OC)c1C2=O the outcome was “inactive”.
In the case of NC(=O)NO, the outcome is reported as “inactive”.
For CCn1cc(C(=O)O)c(=O)c2ccc(C)nc21, the outcome was “inactive”.
In the case of NC(=O)N1c2ccccc2C=Cc2ccccc21, the outcome is reported as “inactive”.
For O=C(O)Cc1cccc2ccccc12, the outcome was “inactive”.
For C#C[C@]1(O)CC[C@H]2[C@@H]3CCC4=CC(=O)CC[C@@H]4[C@H]3CC[C@@]21CC, the outcome was “inactive”.
For CC(C)(C)NCC(O)c1ccc(O)c(CO)c1 (stereo not given), the outcome was “inactive”.
With CC(=O)/C=C/C1=C(C)CCCC1(C)C the outcome was “inactive”.
In the case of CC(=O)Oc1ccccc1C(=O)O, the outcome is reported as “inactive”.
With CO[C@H]1C=CO[C@@]2(C)Oc3c(C)c(O)c4c(O)c(c(/C=N/N5CCN(C)CC5)c(O)c4c3C2=O)NC(=O)/C(C)=C\C=C[C@H](C)[C@H](O)[C@@H](C)[C@@H](O)[C@@H](C)[C@H](OC(C)=O)[C@@H]1C the outcome was “inactive”.
For CN(C)C=O, the outcome was “inactive”.
With CC(C)Cc1ccc(C(C)C(=O)O)cc1 (stereo not given) the outcome was “inactive”.
In the case of Cc1c(N(C)CS(=O)(=O)O)c(=O)n(-c2ccccc2)n1C, the outcome is reported as “inactive”.
With N[C@@H](Cc1c[nH]c2ccccc12)C(=O)O the outcome was “inactive”.
For CCCCC/C(C=O)=C\c1ccccc1, the outcome was “inactive”.
With O=C(O)CN(CC(=O)O)CC(=O)O the outcome was “inactive”.
For NC(=O)N/N=C/c1ccc([N+](=O)[O-])o1, the outcome was “inactive”.
With NC(N)=NC(N)=NCCc1ccccc1 the outcome was “inactive”.
For C#C[C@]1(O)CC[C@H]2[C@@H]3CCc4cc(O)ccc4[C@H]3CC[C@@]21C, the outcome was “inactive”.
For CCN1CCCC1=O, the outcome was “inactive”.
For C=C(C)C(N)=O, the outcome was “inactive”.
For Cc1cccc(Nc2cc(Cl)nc(SCC(=O)O)n2)c1C, the outcome was “inactive”.
In the case of CCCCOCCOCCOC(C)=O, the outcome is reported as “inactive”.
For CC(=O)OC/C=C(C)/C=C/C=C(C)/C=C/C1=C(C)CCCC1(C)C, the outcome was “inactive”.
With Nc1ccc(N=Nc2ccccc2)c(N)n1 the outcome was “inactive”.
For CCCCCCCCOc1ccc(C(=O)c2ccccc2)c(O)c1, the outcome was “inactive”.
With Cc1ccc(O)c(-n2nc3ccccc3n2)c1 the outcome was “inactive”.
For Cc1c(N(C)C)c(=O)n(-c2ccccc2)n1C, the outcome was “inactive”.
With CC(=O)c1ccc(S(=O)(=O)NC(=O)NC2CCCCC2)cc1 the outcome was “inactive”.
In the case of NC(=O)OCC(COC(N)=O)c1ccccc1, the outcome is reported as “inactive”.
In the case of CCCCCCCC(=O)OCC(O)CO (stereo not given), the outcome is reported as “inactive”.
In the case of CC(O)COc1ccccc1 (stereo not given), the outcome is reported as “inactive”.
For Cn1cnc2c1c(=O)[nH]c(=O)n2C, the outcome was “inactive”.
For O=C1OC(c2ccc(O)cc2)(c2ccc(O)cc2)c2ccccc21, the outcome was “inactive”.
With CCc1cc(C(N)=S)ccn1 the outcome was “inactive”.
With C=CC(=O)NC(C)(C)CS(=O)(=O)O the outcome was “inactive”.
